TRHR PAM – TRH receptor (human) allosteric enhancement; P34981; TRHR cells, fluo-8 calcium fluorescence, EC20 TRH enhancement; enhancement, % at 2 µM; actives 0.66% (n = 360,000); AID 493056; in the data active means enhancement above about 30%
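Enhancer read-out: after compound pinning and an initial kinetic agonist-mode read, an EC20 of TRH (10 nM final) was injected and fluo-8 calcium signal (Ex 480/Em 530) followed at 1 s/cycle for 100 cycles in TRHR-expressing cells.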
TRPV1 agonist – human TRPV1 agonism. activation, % at 8.33 µM. Q8NER1. actives 0.19% (n = 320,000). TRPV1-expressing cells, Fluo-8 calcium influx, agonist mode; in the data active means activation above about 80%; inconclusive means between about 30% and that limit
Target sequence (Q8NER1 whole entry, looked up): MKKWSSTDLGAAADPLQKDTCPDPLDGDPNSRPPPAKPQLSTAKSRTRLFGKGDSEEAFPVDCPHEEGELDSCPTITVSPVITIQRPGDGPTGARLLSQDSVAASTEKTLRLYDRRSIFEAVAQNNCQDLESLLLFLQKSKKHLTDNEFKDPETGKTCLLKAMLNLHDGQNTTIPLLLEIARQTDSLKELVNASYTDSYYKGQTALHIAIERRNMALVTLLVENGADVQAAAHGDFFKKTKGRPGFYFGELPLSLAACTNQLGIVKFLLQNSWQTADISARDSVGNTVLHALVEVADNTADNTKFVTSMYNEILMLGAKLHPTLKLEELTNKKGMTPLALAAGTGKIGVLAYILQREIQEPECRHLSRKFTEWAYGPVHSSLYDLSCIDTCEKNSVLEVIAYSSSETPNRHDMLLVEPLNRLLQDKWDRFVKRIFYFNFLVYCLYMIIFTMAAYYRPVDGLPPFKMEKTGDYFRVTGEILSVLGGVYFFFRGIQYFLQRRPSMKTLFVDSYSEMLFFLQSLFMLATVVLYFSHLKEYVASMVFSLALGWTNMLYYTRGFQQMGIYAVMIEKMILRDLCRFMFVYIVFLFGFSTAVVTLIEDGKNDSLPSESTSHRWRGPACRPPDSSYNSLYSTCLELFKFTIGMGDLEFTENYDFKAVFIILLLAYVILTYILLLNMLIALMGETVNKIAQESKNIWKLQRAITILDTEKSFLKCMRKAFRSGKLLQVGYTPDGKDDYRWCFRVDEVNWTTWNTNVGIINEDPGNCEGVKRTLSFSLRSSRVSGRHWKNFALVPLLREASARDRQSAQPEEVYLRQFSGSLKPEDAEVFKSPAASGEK
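Cells expressing TRPV1 were dye-loaded with Fluo-8 and read kinetically: 10 s baseline, 3 min after compound (agonist portion), then 2 min after EC20 capsaicin (allosteric enhancer portion). Calcium-bound dye fluorescence at 480/520 nm.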
TRPML1 inh – blocks the human TRPML1 channel; Q9GZU1; TRPML1-inducible cells, Ca2+ dye fluorescence, FDSS; hits give low values; inhibition of EC80 agonist-evoked calcium signal; activity change, negative = inhibition, % (no concentration beside the values); actives 0.02% (n = 390,000); AID 624415; in the data active means activity change below about -50%; inconclusive means between about -30% and that limit;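 further: stimulus is agonist 54-4 at its EC80 concentration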
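Tet-induced TRPML1-DL cells loaded with Ca8 no-wash calcium dye were read kinetically on FDSS. Compound addition was followed by EC80 agonist 54-4 (4 uM final); inhibition was read over 110 s.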
TRPML1 ag – human mucolipin-1 channel agonism | Q9GZU1 | TRPML1-expressing cells, Ca2+ dye fluorescence, FDSS | activation, % (no concentration beside the values) | actives 0.12% (n = 410,000) | AID 624414; in the data active means activation above about 50%; inconclusive means mostly about 30% to 49%
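In this qHTS format, compounds were pin-transferred onto Ca8-dye-loaded TRPML1-DL cells induced with Tet overnight, and intracellular Ca2+ fluorescence was recorded kinetically for 110 s after a 10 s baseline. A subsequent 4uM final 54-4 (EC80) addition followed by a second 110 s read served as the antagonist phase.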
TRPV1 potentiator – enhances activation of the human vanilloid receptor TRPV1. Q8NER1. TRPV1-expressing cells, Fluo-8 calcium influx, capsaicin EC20 potentiation. potentiation, % at 8.33 µM. actives 0.02% (n = 320,000). AID 540277; in the data active means potentiation above about 80%; inconclusive means between about 30% and that limit
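Cells expressing TRPV1 were dye-loaded with Fluo-8 and read kinetically: 10 s baseline, 3 min after compound (agonist portion), then 2 min after EC20 capsaicin (allosteric enhancer portion). Calcium-bound dye fluorescence at 480/520 nm.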
TRHR ag – agonists of human TRH receptor; actives 0.18% (n = 360,000); TRHR cells, calcium flux fluo-8, FDSS agonist mode; AID 493084; activation, % at 2 µM; P34981; in the data active means activation above about 30%
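Fluo-8-loaded TRHR cells; 10 s baseline, compound added, kinetic Ca2+ fluorescence read 1/s, agonist mode.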
Numbers stand for hits; i = inactive; ? = inconclusive; nt = no result given; ! = not active in a repeat. Compounds with a hit are over-represented: about 0.99% of the library has one in this group of screens.

SMILES	TRHR PAM	TRPV1 agonist	TRPML1 inh	TRPML1 ag	TRPV1 potentiator	TRHR ag
O=C(Nc1ccc(Cl)c(Cl)c1)C1=Cc2ccccc2OC1	i	88	i	i	i	i
CN(C)c1ccc(/C=C/c2c(Br)cnc3ccccc23)cc1	nt	nt	nt	i	nt	nt
Nc1ccc2c3c(cccc13)C(=O)N(c1ccccc1)C2=O	i	i	i	94	i	i
COc1ccc(-c2cc3nc(C)c(CCC(=O)NC(C)c4ccccc4)c(C)n3n2)c(OC)c1 (stereo not given)	i	nt	i	i	nt	i
O=C(COC(=O)c1cc2c(s1)CCCC2)Nc1ccc(Cl)cn1	i	i	i	i	i	i
CCc1ccc2oc(-c3ccc(C)c(NC(=O)COc4ccccc4Cl)c3)nc2c1	nt	nt	nt	i	nt	nt
Cn1c(=O)n(CC(=O)O)c(=O)c2c1nc1n2CCS1	40!	i	i	i	i	i
CC1CC(Nc2ccccc2)c2ccccc2N1C(=O)c1ccncc1 (stereo not given)	31	i	i	i	i	i
Cc1cc(C)c(NC(=O)CN2CCN(C)CC2)c(C)c1	32	i	i	i	i	i
O=C(Nc1c(Cl)cc([N+](=O)[O-])cc1Cl)c1cc(Cl)cc(Cl)c1O	nt	nt	nt	i	nt	nt
COC(=O)c1cc(NC(=O)CCc2c(C)nc3cc(-c4ccccc4)nn3c2C)cc(C(=O)OC)c1	40.2	nt	i	i	nt	i
CCc1cc[n+](CC(=O)c2ccc(F)cc2)cc1C(=O)O	nt	nt	nt	i	nt	nt
Cc1ccc(S(=O)(=O)N2C[C@@H]3[C@H]4CC[C@H](C4)[C@@H]3[C@@H](C)[C@@H]2C2CCCCC2=O)cc1 (stereo not given in full)	nt	nt	i	92	nt	nt
Oc1c(C=Nc2ccc(Cl)cn2)sc2ccccc12	i	i	i	i	i	i
Cc1ccc(C2=NS(=O)(=O)N(C)C(C(=O)NCc3cccs3)=C2)cc1	i	92	i	i	i	i
O=C(CCN1C(=O)c2ccccc2C1=O)Nc1ccc(S(=O)(=O)N2CCOCC2)cc1	i	i	i	i	i	i
Nc1ccc(/C=C/c2ccnc3ccccc23)cc1	nt	nt	nt	i	nt	nt
CCOc1ccc(/C=C/c2cc[n+](C)c3ccccc23)cc1OCC	nt	nt	nt	i	nt	nt
O=C(/C=C/c1cccc2ccccc12)N1CCOCC1	i	92	i	i	i	i
CCOc1ccc(OCCOCCNCCOC)cc1	i	i	i	60	i	i
COCCNC(=O)Cc1ccc(F)cc1	i	i	i	i	i	i
O=[S+]([O-])(c1ccc2c(c1)OCCO2)N1CCN([S+](=O)([O-])c2cc(Cl)ccc2F)CC1	i	nt	nt	nt	nt	i
Cn1c(SCC(=O)NCC2CCCO2)nnc1-c1ccc(S(=O)(=O)N2CCCC2)cc1 (stereo not given)	38	i	i	i	i	i
CN(C)c1ccc(C=Nc2ccc(/C=C3\C=Cc4ccccc43)cc2)cc1	nt	nt	nt	i	nt	nt
Cc1ccc2ncc(C)c(/C=C/c3ccc(N(C)C)cc3)c2c1	nt	nt	nt	i	nt	nt
SMILES	TRHR PAM	TRPV1 agonist	TRPML1 inh	TRPML1 ag	TRPV1 potentiator	TRHR ag
COc1cc(NC(=O)c2n[nH]c(=O)c3ccccc23)cc(OC)c1	35	i	i	i	i	i
CNc1ccc(/C=C/c2ccnc3ccccc23)cc1	nt	nt	nt	i	nt	nt
CC(C)(C)n1ncc2c(=O)n(Cc3cc(F)c(F)cc3Cl)cnc21	nt	nt	i	i	nt	nt
Cc1ccc2oc(C(=O)NCC3CCOCC3)c(C)c2c1	i	84	i	i	i	i
Cc1ccc(S(=O)(=O)N2CCN(c3nc(C(N)=O)nc4ccccc34)CC2)cc1	nt	nt	nt	i	nt	nt
O=C(O[C@H]1[C@H](Cc2ccccc2)NS(=O)(=O)[C@H]2CC3C=C[C@]12O3)c1ccc(Br)cc1	nt	nt	nt	i	nt	nt
CN(C)c1ccc(/C=C/c2ccnc3ccccc23)cc1Cl	nt	nt	nt	i	nt	nt
Cc1sc2ccccc2[n+]1CCc1ccccc1	nt	nt	nt	i	nt	nt
CCCOc1ccc(OCCOCCNCc2ccccc2)cc1	i	i	i	i	i	i
Cc1ccc(CNC(=O)C(=O)NCC2OCCN2S(=O)(=O)c2ccc(Br)cc2)cc1 (stereo not given)	31	i	i	i	i	i
